Results on 14 compounds are retold here after PubChem BioAssay (NCI).

The structures appear in SMILES notation. This is part of a sample that, as a whole, favours compounds with a hit. Of some 83,000 tested, about 20% had one in any assay.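 48-hour exposure, single concentration, 96-well plates; percent growth endpoint where 0 means no net growth. Active: below 10.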 A number with no mark means an inactive call. Calls of active or inactive are those of the source.

Test systems include NCI-H226 lung; NCI-H322M lung; HOP-62 NSCLC; NCI-H460 lung; HOP-92 NSCLC; NCI-H522 lung; A549/ATCC NSCLC; 786-0 renal; COLO 205 colon; DU-145 prostate.
What all share (test): NCI-60 one-dose screen, 48 h (100 = growth as untreated, 0 = no growth, -100 = all killed)
Holding throughout (conditions): 10 µM unless noted

With `CCOC(=O)c1sc(N)c(C(=O)OCC)c1C`, the growth was 59.7% with NCI-H226 lung; 83.1% in the experiment on NCI-H322M lung; 52.6% in the experiment with HOP-62 NSCLC; 92.5% in the experiment with NCI-H460 lung; -7.89% (active) in the experiment with HOP-92 NSCLC; 56.9% in the experiment with NCI-H522 lung. Besides, the growth with A549/ATCC NSCLC was 65.3%; in the experiment with 786-0 renal it was 50.4%; in the experiment with COLO 205 colon, 68.4%; in the experiment with DU-145 prostate, 66.2%.

On to `Cc1ccccc1NC(=O)/C=C/c1ccc(OCCOc2ccc3c(C)cc(=O)oc3c2)cc1`, for which the growth in the experiment on NCI-H226 lung is 92.9%; in the experiment on NCI-H322M lung it was 92.2%; in the experiment on HOP-62 NSCLC, 110%; in the experiment on NCI-H460 lung, 91.8%; in the experiment on HOP-92 NSCLC, 93.1%; with NCI-H522 lung, 85.1%. In addition, the growth in the experiment with A549/ATCC NSCLC was 95.7%; with 786-0 renal, 110%; with COLO 205 colon, 103%; in the experiment with DU-145 prostate, 100%.

Regarding `C#Cc1nc(C2=C(C)C(OC(C)=O)/C(=N/OC(C)=O)C2)cs1` (stereo not given), the growth was 96.1% in the experiment on NCI-H226 lung; 116% in the experiment on NCI-H322M lung; -46.9% (active) in the experiment on HOP-62 NSCLC; 36.1% in the experiment with NCI-H460 lung; -79.9% (active) with HOP-92 NSCLC; -86.2% (active) in the experiment on NCI-H522 lung. Moreover, the growth is 69.7% with A549/ATCC NSCLC, -87.9% (active) in the experiment with 786-0 renal, 51.3% with COLO 205 colon and 67% in the experiment with DU-145 prostate.

On to `OC1CCN(CCCOc2c3ccc(Cl)cc3nc3c2oc2ccc(Cl)cc23)CC1`, for which the growth was 2.57% (active) in the experiment with NCI-H226 lung; 15% in the experiment with NCI-H322M lung; 41% with HOP-62 NSCLC; -75.2% (active) in the experiment on NCI-H460 lung; 9.66% (active) in the experiment with HOP-92 NSCLC; 9.65% (active) in the experiment with NCI-H522 lung. Further, the growth was -52.9% (active) with A549/ATCC NSCLC, -99% (active) in the experiment with 786-0 renal, -11.1% (active) with COLO 205 colon and -97.5% (active) in the experiment on DU-145 prostate.

For the compound `C#Cc1nc(C2=C(C)C(OC(=O)CCC(=O)O)CC2)cs1` (stereo not given), the growth was 106% with NCI-H226 lung; 104% with NCI-H322M lung; 111% with HOP-62 NSCLC; 107% in the experiment with NCI-H460 lung; 106% in the experiment on HOP-92 NSCLC; 101% in the experiment on NCI-H522 lung. Further, the growth with A549/ATCC NSCLC was 90.7%; in the experiment with 786-0 renal, -86.5% (active); in the experiment on COLO 205 colon it was 122%; in the experiment with DU-145 prostate it was 106%.

On to `O=C(CCCN1C(=O)/C(=C/c2ccccc2F)SC1=S)N1CCOCC1`, for which the growth is 110% in the experiment on NCI-H226 lung; 85.5% with NCI-H322M lung; 119% with HOP-62 NSCLC; 97.8% with NCI-H460 lung; 86.4% with HOP-92 NSCLC; 48.8% with NCI-H522 lung. For the same compound, the growth in the experiment on A549/ATCC NSCLC was 93.1%; in the experiment with 786-0 renal, 89.8%; in the experiment with COLO 205 colon, 126%; with DU-145 prostate it was 74.5%.

Regarding `COc1cc(/C=C/C(=O)c2cc(OC)c(OC)c(OC)c2)ccc1OCc1ccccc1`, the growth in the experiment on NCI-H226 lung is 48.6%; in the experiment with NCI-H322M lung, 45.5%; in the experiment on HOP-62 NSCLC, 40.8%; in the experiment with NCI-H460 lung it was 22.4%; in the experiment on HOP-92 NSCLC it was 58.4%; in the experiment on NCI-H522 lung it was 49.3%. In addition, the growth with A549/ATCC NSCLC is 38.8%; in the experiment with 786-0 renal, 40.1%; with COLO 205 colon it was 93.4%; in the experiment on DU-145 prostate it was 27.2%.

`COc1ccc(COc2ccc(/C=C3/C(=O)Nc4cc(Cl)ccc43)cc2)cc1`: the growth is 89.4% in the experiment with NCI-H226 lung; 87.7% with NCI-H322M lung; 95.4% with HOP-62 NSCLC; 98.2% with NCI-H460 lung; 93.1% in the experiment on HOP-92 NSCLC; 92% in the experiment with NCI-H522 lung. Besides, the growth was 98.7% in the experiment on A549/ATCC NSCLC, 110% in the experiment on 786-0 renal, 101% with COLO 205 colon and 98.2% in the experiment on DU-145 prostate.

With `CCCSc1nc(Nc2ccc(/C(C)=N\NC(N)=S)cc2)c(C#N)c(-c2ccc(OC)cc2)n1`, the growth in the experiment with NCI-H226 lung is 27%; in the experiment on NCI-H322M lung it was 80.8%; in the experiment on HOP-62 NSCLC, 31.6%; with NCI-H460 lung it was 42.8%; in the experiment with HOP-92 NSCLC, -20.9% (active); with NCI-H522 lung, 89%. In addition, the growth in the experiment with A549/ATCC NSCLC is 60.6%; in the experiment with 786-0 renal, 5.18% (active); in the experiment on COLO 205 colon it was 113%; in the experiment with DU-145 prostate, 52.2%.

As for `COc1cc2nc(-c3ccc(C(F)(F)F)cc3)cc(OCCCNCC3CCCO3)c2cc1OC` (stereo not given), the growth is 54.3% with NCI-H226 lung; 57.2% in the experiment on NCI-H322M lung; 53.8% in the experiment on HOP-62 NSCLC; 21.8% in the experiment on NCI-H460 lung; 26.3% in the experiment on HOP-92 NSCLC; 41.8% with NCI-H522 lung. The growth with A549/ATCC NSCLC is 37.3%; in the experiment on 786-0 renal, -55.2% (active); in the experiment on COLO 205 colon, 23.3%; with DU-145 prostate, 36.7%.

With `CCOC(=O)c1c(NC(=O)c2cccc(C(F)(F)F)c2)sc2cc(O)ccc12`, the growth in the experiment with NCI-H226 lung was 98.1%; in the experiment with NCI-H322M lung, 98%; with HOP-62 NSCLC, 99.3%; in the experiment on NCI-H460 lung it was 99.9%; in the experiment on HOP-92 NSCLC, 102%; with NCI-H522 lung it was 81.3%. In addition, the growth in the experiment with A549/ATCC NSCLC is 101%; in the experiment on 786-0 renal it was 109%; in the experiment on COLO 205 colon, 107%; with DU-145 prostate, 98.9%.

Consider `Cc1ccc(-c2nc(C(Cl)Cl)nc3cc(-c4ccccc4)nn23)cc1`, for which the growth was 76.4% with NCI-H226 lung; -36.8% (active) with NCI-H322M lung; -16.7% (active) in the experiment with HOP-62 NSCLC; -73.5% (active) in the experiment on NCI-H460 lung; -3.62% (active) in the experiment with HOP-92 NSCLC; 1.72% (active) in the experiment with NCI-H522 lung. In addition, the growth with A549/ATCC NSCLC was -56.3% (active); in the experiment on 786-0 renal it was 62.4%; in the experiment with COLO 205 colon it was -69.4% (active); in the experiment on DU-145 prostate, -26.3% (active).

For `COc1cc(/C=C/C(=O)c2cc(OC)c(OC)c(OC)c2)ccc1Oc1nc(NCCO)nc(N2CCOCC2)n1`, the growth is -1.45% (active) with NCI-H226 lung; 24% in the experiment on NCI-H322M lung; 1.11% (active) in the experiment with HOP-62 NSCLC; -51.6% (active) in the experiment on NCI-H460 lung; 13.5% in the experiment on HOP-92 NSCLC; -11.1% (active) in the experiment with NCI-H522 lung. Further, the growth in the experiment on A549/ATCC NSCLC is 6.84% (active); in the experiment on 786-0 renal, -5.28% (active); with COLO 205 colon, 3.69% (active); with DU-145 prostate it was 12.6%.

Regarding `O=C1Nc2cc(Cl)ccc2/C1=C\c1ccc(OCc2ccc([N+](=O)[O-])cc2)cc1`, the growth with NCI-H226 lung is 81%; in the experiment with NCI-H322M lung it was 75.1%; in the experiment on HOP-62 NSCLC, 79.8%; in the experiment with NCI-H460 lung, 59.9%; in the experiment with HOP-92 NSCLC, 45.8%; in the experiment with NCI-H522 lung it was 66.9%. The growth in the experiment on A549/ATCC NSCLC was 78%; in the experiment on 786-0 renal it was 51%; with COLO 205 colon it was 92.9%; with DU-145 prostate it was 79.9%.
